# Measurements reported in PubChem BioAssay AID2732 (Emory University Molecular Libraries Screening Center, 2010).
# Values joined by “and” are separate entries in the source; they are usually repeats but may differ in a detail not shown here. Identical values can stand only once. About 8,200 (3.7%) of roughly 220,000 compounds were called active.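 The calls were made as follows: active = compounds that reduced the stress-induced luciferase reporter signal by more than about 70% of percent inhibition (limit read from the data); inactive = the rest.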 The list comes from a sample in which actives are over-represented; it also holds similar structures and randomly drawn compounds. The source holds several records for some structures; these can differ, active in one and inactive in another.
# Experiment: inhibitors of CHOP promoter induction, primary screen, cell-based, unfolded protein response, luciferase reporter (AID 2732);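 also: 0% = tunicamycin plus vehicle and 100% = wells without tunicamycin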
# Conditions: CHO-K1 CHOP-promoter luciferase, tunicamycin-induced, 15-18 h; at 10 µM; stronger effect = higher value
row,Structure (SMILES),inhibition
1,O=C(C[n+]1ccc2c(c1)nnn2-c1ccccc1)c1ccc(Cl)cc1,34.6% (inactive)
2,CC(C)(C)C(=O)NC(NC(=S)Nc1ccc(S(N)(=O)=O)cc1)C(Cl)(Cl)Cl (configuration not stated),-6.4% (inactive)
3,COC(=O)c1cc(S(=O)(=O)N2CCC(C(N)=O)CC2)oc1C,4.8% (inactive)
4,C/C=C\C=C\C(=O)N1CC2(CC(c3cccc(NC(=O)/C(C)=C\C)c3)=NO2)C[C@H]1C(N)=O (some centres not stated),-9.78% (inactive)
5,O=[N+]([O-])c1c(NCCO)cc(Sc2nc3ccccc3s2)c2nonc12,108% (active)
6,CCC(=O)/C=C1\Sc2ccccc2N1CC,14.1% (inactive)
7,CCOC(=O)c1c(C)[nH]c(=S)c(C#N)c1-c1ccccc1,-25.2% (inactive)
8,O=C(NCC1CCCO1)c1ccccc1-c1nc(-c2ccccc2Cl)no1 (configuration not stated),-0.61% (inactive)
9,Oc1c(CN2CCN(c3ccc(F)cc3)CC2)cc(Cl)c2cccnc12,92% (active)
10,Cc1cc(C)cc(OCc2nnc(SCC(=O)Nc3ccccc3)o2)c1,91.5% (active)
11,COc1cccc(-c2nc3cc(C)ccc3o2)c1,61.7% (inactive)
12,CCCN(CCC)c1ccc(C(O)c2nnc(-c3ccccc3)o2)cc1 (configuration not stated),91.7% (active)
13,CCc1ccnc(NS(=O)(=O)c2ccc3c(c2)OCCO3)c1,16.7% (inactive)
14,CC(C)c1ccc2c(c1)c(SC(C)(C)C)c(CC(C)(C)C(=O)O)n2Cc1ccc(Cl)cc1,-15.8% (inactive) and 96.6% (active)
15,COc1ccc2oc(=O)c(C(=O)N3CCN(c4ccccc4F)CC3)cc2c1,25.2% (inactive)
16,CCOC(=O)C1=NN(c2ccc(Cl)cc2)/C(=C/C2=NCCc3cc(OC)c(OC)cc32)S1,-5.16% (inactive)
17,COc1ccc2oc(N)c(C=O)c(=O)c2c1,13.1% (inactive)
18,COc1ccc(C(C)=O)cc1COc1ccc(Cl)c(C)c1,5.12% (inactive)
19,CCOC(=O)c1ccc(N2C(=O)CC(N(C)Cc3ccccc3)C2=O)cc1 (configuration not stated),40.7% (inactive)
20,Cn1nnnc1SCc1cc(=O)[nH]c2ccccc12,6.42% (inactive)
21,Cc1nc(-c2nnc(SCC(=O)Nc3cc(C(F)(F)F)cc(C(F)(F)F)c3)n2C)cs1,61.4% (inactive)
22,O=C(CC12CC3CC(CC(C3)C1)C2)Nc1ccc2c(c1)COC2=O,69.7% (inactive)
